# Screens from PubChem.
# HCV inhibitor – HCV inhibition. Potency, µM (highest dose often 41.8 µM), for inactives: at the top dose activity change, negative = inhibition, hits mostly inhibitors. AID 651820. Huh7.5.1 HCVcc-Cre infection, luciferase reporter, 44 h. actives 3.4% (n = 340,000); active means well fitted inhibition curve with a large enough effect; inconclusive means small, poorly fitted or top-dose-only effect, or another doubt; inactive means no such curve, though single readings can be large or run the other way; further: potency means the concentration at half of the fitted maximal effect; on the % scale 0 is the no-effect control and ±100 the full control effect
#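 Infectious HCV cell culture screen: compound-treated cells (1,000/well, pre-plated 4 h) are infected with HCVcc-Cre at roughly 0.5 moi and grown 44 h. Infection is quantified by luciferase signal after 15 min substrate incubation at room temperature.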
# Marburg entry inh – blocks Marburg virus binding to or entry into cells. Marburg virus pseudotyped entry inhibition, cell reporter. Potency, µM (highest dose often 37.8 µM), without a hit: at the top dose activity change, negative = inhibition, most hits filed as inhibitors. actives 1.8% (n = 300,000). AID 540276; calls by dose curve; tested in HEK293 cells; further: potency means the concentration at half of the fitted maximal effect; on the % scale 0 is the no-effect control and ±100 the full control effect
# FMDV inh – antivirals against foot and mouth disease virus | FMDV antiviral cell-based qHTS | Potency, µM (series often up to 57.9 µM), without a hit: at the highest dose activity change, negative = inhibition, actives largely listed as inhibitors | actives 1.2% (n = 410,000); calls by dose curve; tested in HEK293T cells; further: read-out not given here; potency means the concentration at half of the fitted maximal effect; on the % scale 0 is the no-effect control and ±100 the full control effect; nearly all actives have a fitted effect of over 45% in size
# HCMV antiviral – blocks human cytomegalovirus replication; HFF cells, HCMV-luciferase reporter, 72 h; hits give low values; activity change, negative = inhibition, % at 57.5 µM; actives 4.5% (n = 410,000); AID 1259415; in the data active means activity change below about -60%; inconclusive means no clear call, values can overlap the other calls; inactive means above about -39%; further: on the % scale 0 is the no-effect control and ±100 the full control effect
#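 Luciferase read-out from HCMV-luciferase-infected HFFs (MOI 1 PFU/cell) 72 h post infection at 37C; compounds added after 16 h cell attachment; activity normalized between buffer-only basal and Salinomycin (10uM) inhibitor controls.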
# SARS PLpro yeast – SARS-CoV PLP inhibition in yeast; S. cerevisiae expressing SARS-CoV PLpro, growth rescue; Potency, µM (doses to about 32.9 µM), without a hit: top-dose activity, positive = growth rescue, actives largely listed as activators; actives 0.19% (n = 330,000); AID 485353; calls by dose curve; further: potency means the concentration at half of the fitted maximal effect; 0% is about no effect; nearly all actives have a fitted effect of over 55% in size
# Lassa entry inh – blocks Lassa virus binding to or entry into cells | actives 1.2% (n = 300,000) | Lassa virus pseudotype entry inhibition, cell reporter | Potency, µM (series often up to 37.9 µM), inactives show top-dose activity change, negative = inhibition, usual class: inhibitors; calls by dose curve; tested in HEK293 cells; further: potency means the concentration at half of the fitted maximal effect; on the % scale 0 is the no-effect control and ±100 the full control effect; nearly all actives have a fitted effect of over 50% in size
# * hit, by the source's call; ? = inconclusive; / = no result given; + = active, no number; ! = not active in a repeat; [ ] = dose if it differs, or a comment. This is a sample that favours compounds with a hit; in the whole collection about 8% have one here.
SMILES,HCV inhibitor,Marburg entry inh,FMDV inh,HCMV antiviral,SARS PLpro yeast,Lassa entry inh
C[C@@H]1CN([C@H](C)CO)C(=O)c2c(c3ccccc3n2C)-c2ccccc2CO[C@H]1CN(C)Cc1ccc(C(F)(F)F)cc1,/,/,?,-106.5*,/,/
COc1ccc(-c2cc3ccc(O)c(CN4CCCCC4C)c3oc2=O)cc1OC (stereo unspecified),/,/,13.1%,10.9,/,14.7%[46.1 µM]
C=C1C[C@@]2(C)CCCC3=CC(=O)C=C[C@@]32c2ccc(OC)c(OC)c21,/,/,/,-4.4,/,/
COC(c1ccc2c(c1)CN(C(=O)Cn1nc(C)c3ccccc3c1=O)CCO2)C1CCCCC1 (stereo unspecified),/,/,-18.2%,/,/,/
CCC(CC)C(=O)N(C)c1c(C)nc2c(OCc3ccc(C(F)(F)F)cc3)cccn12,/,/,?,8.2,/,/
Cc1ccccc1NC(=O)c1cccc(S(C)(=O)=O)c1,14.8%,11.6%[46.1 µM],7.1%,-102.3*,2.0%,6.0%[46.1 µM]
COC(=O)[C@@H]1[C@@H](CO)[C@@H]2Cn3c(ccc(Br)c3=O)[C@@H]2N1C,/,/,/,0.4,/,/
CCOc1ccc(Br)cc1C(=O)Nc1ccc(C(=O)NCC(C)C)cc1,?,?,-28.8%,-80.0*,20.5%,3.3%
CC(=O)c1ccc(N2CCN(c3ncnc4c3cnn4-c3cc(Cl)ccc3C)CC2)cc1,/,/,14.1µM*,-8.4,/,0.1%[46.1 µM]
Cn1c(CNc2ccc(Cl)cc2)nc2ccccc21,20µM*,-18.0%,-3.1%,296.2,-4.9%,?
Cc1cccc(NS(=O)(=O)c2c(C(=O)N3CCCC3)c(C)n(C)c2C)c1,24.0%,8.8%[46.1 µM],28.8%,+,7.0%,16.5%[46.1 µM]
CC(=O)Nc1ccc(C(=O)CCl)cc1,-23.5%,3.0%,28.2µM*,-2.2,1.0%,/
Cc1ccc(C(=O)N/C(=C\c2ccc(Br)cc2)c2nc(=S)[nH][nH]2)cc1,26.3%,-15.3%,/,-70.8*,-14.1%,?
O=C(Nc1ccccc1C(F)(F)F)c1ccc2oc(=O)c(S(=O)(=O)c3ccc(F)cc3)cc2c1,/,2.0%[46.1 µM],28.2µM*,-1.9,/,-12.2%[46.1 µM]
CCn1nc(C(=O)Nc2ccccc2N2CCCC2)c2ccccc2c1=O,10µM*,?,?,-16.9,-4.1%,?
Cc1ccc(C)c(NC(=O)CN2C(=O)CC(C)S(=O)(=O)c3ccccc32)c1 (stereo unspecified),15.0%,?,-11.0%,44.6,3.2%,7.5%[46.1 µM]
Cc1cc(N2CCN(C(=O)c3ccco3)CC2)n2nc(-c3cccc(Cl)c3)cc2n1,10µM*,16.4µM*,?,-101.3*,-4.2%,25.9µM*
Cc1nn(C(C)(C)C)c(C)c1/C=N/OC(=O)Nc1ccc(Cl)cc1,?,?,5.62µM*,-100.8*,-16.0%,?
CCC1C(=O)NCCN1Cc1ccc2c(c1)CN(Cc1cccc(OC)c1)CCO2 (stereo unspecified),/,/,2.6%,/,/,/
CCN1C(=NCC(C)C)N[C@H](c2ccccc2)[C@H](C(=O)OC)[C@H]1C,/,7.9%[14.2 µM],/,/,/,-13.6%[14.3 µM]
C/C(=C\CO)CCC(C)CCCC(C)CCCC(C)C (stereo unspecified),/,/,3.8%,/,/,/
COC(=O)c1sc(NC(=O)COc2ccccc2C)nc1C,?,3.8%[46.1 µM],65.7%,-12.1,-4.1%,-1.8%
CCC[C@H]1CN(Cc2ccccc2)C(=O)[C@H]1CC(=O)NC,/,/,/,/,/,-3.7%[46.1 µM]
O=C(NC1CCCCC1)c1ccc(S(=O)(=O)NCc2ccco2)cc1,12.1%,3.4%,26.2%,89.2,-0.8%,-17.3%
O=c1c2ccccc2cnn1-c1nc2ccccc2s1,/,-3.9%,/,/,/,/
SMILES,HCV inhibitor,Marburg entry inh,FMDV inh,HCMV antiviral,SARS PLpro yeast,Lassa entry inh
COc1ccc(NC(=O)c2c(-c3ccc(C)cc3)nnc3ccccc23)c(OC)c1,/,/,2.9%,0.0,/,-0.1%[46.1 µM]
Cc1cccc(C(=O)N2CCCC(CCC(=O)N3CCN(c4ccccn4)CC3)C2)c1C (stereo unspecified),?,/,?,-86.1*,-2.4%,/
O=C(c1ccncc1)N1CCC2(CC1)CN(c1ncccn1)C2,/,/,1.2%,/,/,/
O=c1c(Br)ccc(Br)cc1Br,?,4.47µM*,20µM*,-77.1*,/,?
COc1cc(N)ccc1Nc1c2ccccc2nc2ccccc12,/,/,-24.6%,/,/,/
COc1ccc(NC(C)=O)cc1NC(=O)c1cccc(S(=O)(=O)N2CCc3ccccc32)c1,10µM*,/,-24.5%,-0.9,-2.0%,/
COc1ccc(N2CCN(Cc3nc4c(c(=O)[nH]c(=O)n4C)n3Cc3ccccc3C)CC2)cc1,/,1.1%[46.1 µM],-15.9%,-4.7,/,5.7%[46.1 µM]
NC(=O)C1(N2CCCCC2)CCN(C(=S)Nc2ccc(F)cc2)CC1,40.0%,1.6%,-18.1%,-11.2,12.3%,-12.3%
Fc1cccc(Cc2noc(CN3CCN(C4CCc5ccccc5C4)CC3)n2)c1 (stereo unspecified),5.8%,13.3%[46.1 µM],-29.0%,-0.3,-1.0%,9.4%
COc1cc(-c2nnc(CSc3nnc(Nc4ccc(C(C)C)cc4)s3)o2)cc(OC)c1OC,7.08µM*,?,12.7%,40.7,3.2%,?
COc1cccc(N2CCN(C(=O)CCCCCNc3nc(=S)[nH]c4ccccc34)CC2)c1,11.2µM*,?,25.1µM*,-62.3*,0.6%,-17.7%
Clc1ccc(-c2nn3c(C4COc5ccccc5O4)nnc3s2)cc1 (stereo unspecified),2.9%,4.0%,19.0%,-98.9*,0.6%,6.51µM*
CN(C)c1ccc(C(=O)Nc2nc3c(s2)CCCC3)cc1,11.2µM*,?,-64.3%,-66.6*,-12.2%,?
COc1ccccc1C1CN(CC(=O)N2CCC(N3CCOCC3)CC2)Cc2ccccc2O1 (stereo unspecified),/,/,4.9%,/,/,/
COc1ccc(C2=Nc3ccccc3C2(O)CCN2C(=O)c3ccccc3C2=O)cc1 (stereo unspecified),0.891µM*,-1.1%,11.0%,18.6,/,/
Cc1ncc2c(c1CNC(=O)c1cncs1)CCN(C(=O)c1ccc(C(F)(F)F)cc1)C2,/,/,-2.7%,/,/,/
CCc1cc2c(=O)n(Cc3ccco3)c(SCC(=O)NC3CCS(=O)(=O)C3)nc2s1 (stereo unspecified),-18.7%,3.4%[46.1 µM],9.9%,8.1,-3.4%,4.8%[46.1 µM]
O=[N+]([O-])c1nn(-c2ccccc2)[n+]([O-])c1N1CCN(c2ccccc2F)CC1,-9.4%,-8.3%,-24.8%,-28.7,3.3%,13.3%
O=C(CCl)c1cc2c3c(c1)CC(=O)N3CCC2,-13.5%,?,22.4µM*,24.7,?,1.7%[46.1 µM]
O=C(/C=C/c1ccc(S(=O)(=O)N2CCOCC2)cc1)N1CCN(c2ccccc2)CC1,2µM*,/,31.6µM*,?,0.1%,/
Cc1ccc(S(=O)(=O)N2CCCCC2)cc1NC(=O)c1ccc2c(c1)OCO2,-5.0%,-26.3%,0.0%,?,8.3%,-9.9%
Cc1nc(-c2ccc(F)cc2)c(CC(=O)Nc2ccc(C)c(S(=O)(=O)N3CCOCC3)c2)s1,7.94µM*,5.01µM*,?,/,0.4%,?
